HP1b binding inh = HP1-beta chromodomain-methylated histone interaction inhibition | P83916 | AlphaScreen HP1-beta / biotin-H3K9me3 peptide binding | Potency, µM (highest dose often 114 µM), for the others: at the highest dose activity change, negative = inhibition, hits mostly inhibitors | hit rate 0.56% among 390,000 | AID 540317; further: nearly all actives have a fitted effect of over 70% in size
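HP1-beta protein (50 nM final) preincubated 30 min at room temperature with biotinylated H3(1-18)K9me3 peptide (50 nM) in PBS pH 7.4, 0.01% Tween-20, then compound added for 30 min. AlphaScreen streptavidin donor/nickel chelate acceptor beads (10 ug/mL final), 30 min dark, luminescence read.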
Sfp inh = inhibitors of Bacillus subtilis Sfp phosphopantetheinyl transferase | hit rate 3.5% among 310,000 | Potency, µM, inactives show largest response in the series, negative = inhibition, hits mostly inhibitors | Q9F4F7 | Biochemical Sfp PPTase activity, qHTS;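 further: the enzyme is Sfp with the accession as filed and its product quenches rhodamine fluorescence; 0% = enzyme reaction without inhibitor and -100% = no enzyme wells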
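Sfp 15 nM + cpd, 15 min RT; start w/ rhodamine-CoA 5 uM, BHQ-2-YbbR 12.5 uM (final); 50 mM Hepes pH 7.6, 10 mM MgCl2, 0.01% NP-40, 0.01% BSA; read 525/598 nm at 0 and 30 min.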
L3MBTL1 inh = inhibitors of human L3MBTL1 | Q9Y468 | AlphaScreen L3MBTL1–H3K9me1 peptide binding | Potency, µM (titrated, usually from 57.1 µM), for inactives: at the highest dose activity, negative = inhibition, hits mostly inhibitors | hit rate 0.66% among 230,000 | AID 485360; further: on the % scale 0 is the no-effect control and ±100 the full control effect; nearly all actives have a fitted effect of over 60% in size
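AlphaScreen assay: L3MBTL1 (50 nM final) was preincubated 30 min at room temperature with biotinylated H3(1-15)K9me1 peptide (75 nM final), then 30 min with library compounds; streptavidin donor and nickel chelate acceptor beads (10 ug/mL final) added, 30 min dark.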
G9a inh = G9a (human) methyltransferase inhibition; Potency, µM (series often up to 102 µM), inactives show at the highest dose activity, negative = inhibition, usual class: inhibitors; AID 504332; Q96KQ7; G9a H3K9 monomethylation, AlphaScreen, 2 h; hit rate 8.8% among 350,000; further: on the % scale 0 is the no-effect control and ±100 the full control effect; nearly all actives have a fitted effect of over 75% in size
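Compounds were preincubated with 20 nM G9a for 15 min, after which biotinylated H3K9 peptide (500 nM) and SAM (20 uM) started a 2 h room-temperature reaction. Monomethylated product was quantified by antibody-based AlphaScreen chemiluminescence.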
JMJD2A Tudor inh = blocks the human JMJD2A Tudor domain; O75164; AlphaScreen JMJD2A-Tudor / H3K4me3 peptide binding; Potency, µM (titrated, usually from 114 µM), for inactives: at the highest dose activity change, negative = inhibition, hits mostly inhibitors; hit rate 4.4% among 390,000; AID 504339; further: on the % scale 0 is the no-effect control and ±100 the full control effect; nearly all actives have a fitted effect of over 50% in size
Target sequence (O75164 whole entry, looked up, the tested form may be a part): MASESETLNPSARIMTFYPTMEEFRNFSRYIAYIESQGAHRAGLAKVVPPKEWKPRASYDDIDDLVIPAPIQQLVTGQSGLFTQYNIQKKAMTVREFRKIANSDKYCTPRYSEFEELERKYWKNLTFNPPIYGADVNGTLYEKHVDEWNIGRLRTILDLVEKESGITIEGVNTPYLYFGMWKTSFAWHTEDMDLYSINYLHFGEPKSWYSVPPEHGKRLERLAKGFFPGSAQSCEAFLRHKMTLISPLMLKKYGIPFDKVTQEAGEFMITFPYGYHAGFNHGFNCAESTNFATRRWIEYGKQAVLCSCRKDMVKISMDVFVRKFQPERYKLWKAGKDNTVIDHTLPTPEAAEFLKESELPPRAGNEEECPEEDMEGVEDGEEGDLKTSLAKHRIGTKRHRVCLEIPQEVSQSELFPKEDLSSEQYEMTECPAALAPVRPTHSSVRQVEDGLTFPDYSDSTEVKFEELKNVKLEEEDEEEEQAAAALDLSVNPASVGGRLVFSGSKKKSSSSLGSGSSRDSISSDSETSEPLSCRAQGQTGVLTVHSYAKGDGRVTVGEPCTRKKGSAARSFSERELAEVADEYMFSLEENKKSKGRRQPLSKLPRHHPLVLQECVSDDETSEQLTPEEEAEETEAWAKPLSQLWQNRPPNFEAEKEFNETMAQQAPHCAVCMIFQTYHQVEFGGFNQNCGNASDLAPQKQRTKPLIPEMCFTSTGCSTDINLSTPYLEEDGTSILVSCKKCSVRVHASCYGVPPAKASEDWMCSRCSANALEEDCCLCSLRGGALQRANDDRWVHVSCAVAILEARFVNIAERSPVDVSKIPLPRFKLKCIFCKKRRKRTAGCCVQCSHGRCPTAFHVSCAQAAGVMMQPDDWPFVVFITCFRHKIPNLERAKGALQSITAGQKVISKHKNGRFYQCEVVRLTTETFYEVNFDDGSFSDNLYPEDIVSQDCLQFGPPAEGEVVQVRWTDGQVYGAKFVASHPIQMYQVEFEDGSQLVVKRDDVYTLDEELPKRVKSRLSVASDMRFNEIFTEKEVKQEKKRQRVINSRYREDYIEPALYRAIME
BAZ2B inh = blocks human BAZ2B; Q9UIF8; AlphaScreen BAZ2B-H3K14Ac peptide displacement; Potency, µM (series often up to 114 µM), for inactives: at the top dose activity change, negative = inhibition, hits mostly inhibitors; hit rate 4.4% among 360,000; further: on the % scale 0 is the no-effect control and ±100 the full control effect; nearly all actives have a fitted effect of over 60% in size
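Compounds, titrated to a top concentration of 110 uM, were incubated 30 min at room temperature with preformed BAZ2B/acetyl-K14 H3 peptide complex (50 nM each). Proximity signal was measured by AlphaScreen after 20 min with beads.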
The depositor's hits bear a star; u = inconclusive; x = not tested or not shown; [ ] = remark or other dose. A selection: hits, their analogues and other compounds. The true share with any hit is near 12%. The call rests on the fitted dose curve; in most records, active means well fitted curve in the direction sought with a large enough effect; inconclusive means small, poorly fitted or top-dose-only effect, or another doubt; inactive means no such curve, though single readings can be large; an effect the other way counts as inactive or inconclusive. Potency means the concentration at half of the fitted maximal effect.

SMILES	HP1b binding inh	Sfp inh	L3MBTL1 inh	G9a inh	JMJD2A Tudor inh	BAZ2B inh
CCC(C)NCCCOc1ccc([N+](=O)[O-])cc1 (configuration not stated)	-19%	-19%	-10%	u	79µM*	u
O=C(O)c1cc(-c2ccc(N3CCOCC3)cc2)nn1-c1ccccc1Cl	31%	u	-9%	56µM*	u	x
CCCCCCCCCCCC(=O)N(CCO)CCO	x	-4%	x	-4%[12.7 µM]	x	x
CCc1nnc(NS(=O)(=O)c2ccc(NC(=S)NC(=O)c3ccc(OC)cc3)cc2)s1	-11%	-23%	2%	u	-17%	-11%
O=S(=O)(NCC(c1cccnc1)N1CCN(c2ccc(F)cc2)CC1)c1cc(F)ccc1F (configuration not stated)	11%	x	x	x	u	x
CSc1ncccc1-c1nc2ccccc2[nH]1	1%	4%	x	10µM*	-9%[57.1 µM]	11%
COc1cc2nc(CN(C)Cc3nc4ccccc4c(=O)[nH]3)[nH]c(=O)c2cc1OC	37%	15%	x	36%[12.7 µM]	-2%	70%
O=C(c1ccc([N+](=O)[O-])o1)N1CCOCC1	22%	9%	-8%	11%	-2%	-14%
Cc1ccc2c(c1)Cc1c(nc(-c3ccc(F)cc3)nc1SCC(=O)N1CCCCC1)O2	35%	x	x	0%[59 µM]	-12%	-4%
CCn1c(=O)n(-c2ccc(F)c(Cl)c2)c(=O)c2c3c(sc21)CN(C(C)=O)CC3	41%	x	x	5%[59 µM]	5%	2%
CNC(=O)[C@@]1(C)C=C[C@@H](Cc2ccccc2)N1C(C)=O	x	15%	x	x	x	x
Cc1cc(/C=C(\C#N)C(=O)O)c(C)n1CC1CCCO1 (configuration not stated)	u	19%	0%	u	14µM*	-31%
COc1cc(CN2CCCC(CO)(Cc3cccc(Cl)c3)C2)cc(OC)c1O (configuration not stated)	6%	21%	-1%	50µM*	-24%	-25%
CC(=O)NCCC(=O)Nc1cc(S(=O)(=O)N2CCCCC2)ccc1N1CCN(C)CC1	6%	x	-9%	50µM*	u	10%
COc1ccccc1CN1CCC2(CC1)CCN(C(=O)c1ccncc1)CC2	x	-2%	x	-11%[12.7 µM]	x	x
Cc1ccc(C)c(-n2cc(CNCCc3cnccn3)c(-c3ccccc3)n2)c1	31%	1%	-6%	0%	-8%	-20%
c1cc(CNc2ccc(N3CCOCC3)cc2)ccn1	-15%	50µM*	x	40µM*	-34%	u
CCOC(=O)c1ccc(C(=O)NNC(=O)C2C3C=CC(C3)C2C(=O)O)cc1 (configuration not stated)	39%	50µM*	x	-5%[0.501 µM]	-13%	-5%
Cc1c2cnn(CC(=O)N3CCCCC3)c(=O)c2c(C)n1Cc1ccc(Cl)cc1	29%	x	x	2%[59 µM]	3%	3%
NC(=O)c1ccc(NC(=O)CCCc2nc(-c3ccccc3Cl)no2)cc1	19%	5%	-20%	50µM*	-4%	-11%
CCN(CC)S(=O)(=O)c1ccc(C(=O)NC(=S)N(CCC#N)Cc2cccnc2)cc1	18%	-23%	11%	13µM*	-9%	4%
CC(C)Cc1nnc(NC(=O)CN2C(=O)c3ccccc3C2=O)s1	-17%	22µM*	7%	25µM*	-9%	-31%
CCOC(=O)CCCCC(=O)c1[nH]c(=O)[nH]c1CSc1nc(C)cc(=O)[nH]1	18%	7%	7.9µM*	u	u	50µM*
CCOC(=O)c1sc(NC(=O)c2ccc(S(=O)(=O)N3CCOCC3)cc2)nc1-c1ccccc1	32%	-8%	-7%	45µM*	-25%	10%
O=C1N[C@@H]2[C@H](CCCCC(=O)Oc3ccc([N+](=O)[O-])cc3)SC[C@H]2N1	x	-5%	x	x	x	x
SMILES	HP1b binding inh	Sfp inh	L3MBTL1 inh	G9a inh	JMJD2A Tudor inh	BAZ2B inh
COc1ccc(Br)cc1C1CC(=O)N2CN(Cc3ccccc3)CSC2=C1C#N (configuration not stated)	-14%	2.2µM*	-2%	1.4µM*	u	-36%
NC(=O)COC(=O)c1cc(-c2ccco2)nc2ccccc12	6%	-29%	-3%	16µM*	-19%	-24%
Cc1ccc(N2CCN(c3ncccc3[N+](=O)[O-])CC2)c(C)c1	u	1%	x	18µM*	40µM*	28µM*
N=C(N)N=Nc1c(O)[nH]c2ccc(Br)cc12	14%	3%	-28%	u	-30%	u
CCOc1ccccc1NC(=O)CSC1=Nc2ccccc2C2=NC(CC(=O)NCc3ccc4c(c3)OCO4)C(=O)N12 (configuration not stated)	48%	x	x	27%[59 µM]	-24%	-4%
O=C(NCCCN1CCCCC1)c1ccc2c(c1)ncn2C1CCCC1	43%	3%	x	45µM*	-8%	-19%
Cn1nnnc1Sc1ncnc2scc(-c3cccc(C#N)c3)c12	x	x	x	x	-8%	x
COc1ccc(C2C3C=CCC(C)C3C(=O)N2Cc2ccccc2)cc1Cl (configuration not stated)	22%	-15%	x	x	-10%	x
COC(=O)CCc1sc(NC2CCCCC2)nc1-c1ccc(OC)cc1	u	-62%	-14%	13µM*	u	u
COc1ccc(-c2n[nH]c(=S)n2/N=C/c2cccn2C)cc1	u	-3%	-23%	1.1µM*	6.3µM*	-35%
CN1CCN(C(=O)CCCN2C(=O)/C(=C/c3cccc(Br)c3)SC2=S)CC1	40µM*	-20%	x	40µM*	35µM*	45µM*
Cc1ccc(NS(=O)(=O)c2ccc3[nH]c4c(c3c2)CCCCCC4)cc1	-5%[57 µM]	x	x	u	u	40µM*
CCN1CCN(C(=O)/C=C/c2ccc(C(C)C)cc2)CC1	2%	x	x	x	-7%	x
CCOc1ccccc1-c1nnc2n1N=C(c1cccc(OC)c1)CS2	x	-29%	x	x	-32%	x
C[C@H](NC(=O)[C@@H]1Cc2ccccc2CN1)C(=O)NC1CCCCC1	22%	0%	x	79µM*	-14%	-24%
COc1ccc(C)cc1Nc1n[n+](-c2ccccc2)c(-c2ccc(SC)cc2)s1	-7%	u	0%	45µM*	u	56µM*
C#CCOCCOCCOCCNc1nc(N2CCN(C(=O)CCCCCCCCCCNC(=O)[C@H](CCCCN)n3cc(C[C@@H](C)CC)nn3)CC2)nc(N2CCN(C(=O)CCCCCCCCCCNC(=O)[C@H](CCCN=C(N)N)n3cc(C[C@@H](C)CC)nn3)CC2)n1	50µM*	x	-6%	-38%[2.33 µM]	35µM*	50µM*
Cc1cccc(OCC(=O)Nc2c(C(=O)N3CCN(c4ccccc4)CC3)oc3ccccc23)c1	33%	x	x	u	-16%	-17%
O=C(CSc1nccn1Cc1ccccc1)NCc1ccco1	9%[57 µM]	x	x	u	u	u
COc1ccc(OC)c(C2C(C(=O)c3ccco3)=C(O)C(=O)N2CCN2CCOCC2)c1 (configuration not stated)	x	11%	x	x	x	u
COc1ccc(-n2ccnc(NCCc3ccc(S(N)(=O)=O)cc3)c2=O)cc1Cl	11%	x	x	-7%[59 µM]	-21%	-28%
COc1ccc(CCC(=O)NC2CC(=O)N(c3ccc(F)cc3)C2)cc1 (configuration not stated)	21%	x	x	4%[59 µM]	-11%	-1%

High-throughput results as filed in PubChem.
